The text below walks through data of PubChem BioAssay (NCATS).

Structures are written as SMILES. Results filed as inconclusive are left out. Active and inactive are the calls of the source. The call rests on the fitted dose curve; in most records, active means well fitted cell-killing curve with a large enough effect; inconclusive means small, poorly fitted or top-dose-only effect, or effect the other way; inactive means no such curve, though single readings can be large or run the other way.

The nature of assay [1]: Quantitative High-Throughput drug screen in 47 multiple myeloma cell lines against the NCATS MIPE library collection: XG6_PLB cell viability assay (AID 1919865). Further: nearly all actives have a fitted effect of over 40% in size. The method in brief:
(§1)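 Plated at 500 cells per well, myeloma lines received MIPE 4.0 compounds by pin tool. Following 48 h culture at 37 °C, CellTiter-Glo luminescence gave viability relative to DMSO and media-only controls.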

A short description of assay [2]: Quantitative High-Throughput drug screen in 47 multiple myeloma cell lines against the NCATS MIPE library collection: XG1_PLB cell viability assay (AID 1919866). Further: nearly all actives have a fitted effect of over 35% in size. The method in brief:
as §1

A short description of assay [3]: Quantitative High-Throughput drug screen in 47 multiple myeloma cell lines against the NCATS MIPE library collection: VP6_DJ cell viability assay (AID 1919867). Further: nearly all actives have a fitted effect of over 40% in size. The method in brief: as §1
Assay [4] is described as follows: Quantitative High-Throughput drug screen in 47 multiple myeloma cell lines against the NCATS MIPE library collection: UTMC2_PLB cell viability assay (AID 1919868). Further: nearly all actives have a fitted effect of over 55% in size. Conditions: CellTiter-Glo ATP luminescence, 48 h; viability (% of DMSO control): at 45.8 µM (top of the series) unless noted. The method in brief: as §1
The nature of assay [5]: Quantitative High-Throughput drug screen in 47 multiple myeloma cell lines against the NCATS MIPE library collection: PE2_PLB cell viability assay (AID 1919869). Further: nearly all actives have a fitted effect of over 35% in size. The method in brief: as §1
Assay [6] can be described thus: Quantitative High-Throughput drug screen in 47 multiple myeloma cell lines against the NCATS MIPE library collection: PCM6_Riken cell viability assay (AID 1919870). Further: nearly all actives have a fitted effect of over 30% in size. The method in brief:
as §1

Assay [7] is described as follows: Quantitative High-Throughput drug screen in 47 multiple myeloma cell lines against the NCATS MIPE library collection: KMS11_JCRBsus cell viability assay (AID 1919873). Further: nearly all actives have a fitted effect of over 50% in size. The method in brief: as §1
The nature of assay [8]: Quantitative High-Throughput drug screen in 47 multiple myeloma cell lines against the NCATS MIPE library collection: KMS28BM_JCRB cell viability assay (AID 1919874). Further: nearly all actives have a fitted effect of over 35% in size. The method in brief:
as §1

The nature of assay [9]: Quantitative High-Throughput drug screen in 47 multiple myeloma cell lines against the NCATS MIPE library collection: RPMI8226_ATCC cell viability assay (AID 1919871). Further: nearly all actives have a fitted effect of over 30% in size. The method in brief: as §1
Assay [10] is described as follows: Quantitative High-Throughput drug screen in 47 multiple myeloma cell lines against the NCATS MIPE library collection: OPM2_DSMZ cell viability assay (AID 1919872). Further: nearly all actives have a fitted effect of over 30% in size. The method in brief:
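We plated 500 myeloma cells per well, pinned in MIPE 4.0 compounds, and incubated for 48 hours at 37C. ATP was then quantified with CellTiter-Glo, with DMSO and media-only wells defining 100% and 0%.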
Potency means the concentration at half of the fitted maximal effect.

`COc1cc2c(Oc3ccc4[nH]c(C)cc4c3F)ncnc2cc1OCCCN1CCCC1`: the Potency in assay [1] is 2350 nM (active); in assay [2], 3320 nM (active); in assay [3], 4690 nM (active); in [4], 26400 nM (active); in [5], 13200 nM (active); in [6] it was 2350 nM (active). For the same compound, the Potency is 2960 nM (active) in [7] and 16600 nM (active) in assay [8].
In the case of `CC(C)c1noc(N2CCC(COc3ccc(-c4ccc(S(C)(=O)=O)cc4)nc3)CC2)n1`, the Potency in assay [1] is 3720 nM (active); in assay [2], 2640 nM (active); in assay [3], 7430 nM (active); in [6], 4690 nM (active); in assay [9], 7430 nM (active); in [7], 1180 nM (active). Further, the Potency entry in [5] and in assay [10] was “inactive” in each case.
Consider `COc1cc2c(Oc3ccc(-c4cnc(Nc5ccc(F)cc5)n(C)c4=O)cc3F)ccnc2cc1OCCCN1CCOCC1`, for which the Potency is 3320 nM (active) in assay [1]; 7430 nM (active) in assay [2]; 2640 nM (active) in assay [3]; 5260 nM (active) in assay [4]; 14800 nM (active) in assay [5]; 7430 nM (active) in assay [6]. For the same compound, the results for the Potency in assay [9], in [7] and in [8] were 5900 nM (active), 935 nM (active) and 4180 nM (active), respectively.
For `COc1cccc2c(NCc3ccccc3)nc(-n3c(N)nc4ccccc43)nc12`, the Potency in [1] is 2090 nM (active); in assay [2], 2350 nM (active); in assay [3] it was 4180 nM (active); in assay [5] it was 5260 nM (active); in [6] it was 2350 nM (active); in assay [9] it was 8330 nM (active). Moreover, the Potency in assay [10] is 8330 nM (active); in [7], 2640 nM (active); in assay [8], 2960 nM (active).
For the compound `CC(C)(C)OC(=O)Nc1ccc(-c2cc(C(=O)NCCCCCCC(=O)NO)no2)cc1`, the Potency in assay [1] was 3720 nM (active); in assay [2], 1870 nM (active); in [3], 833 nM (active); in [4] it was 590 nM (active); in [5], 2640 nM (active); in assay [6] it was 1870 nM (active). For the same compound, the Potency in [9] is 3320 nM (active); in assay [10], 2640 nM (active); in assay [7] it was 1480 nM (active); in assay [8] it was 1050 nM (active).
On to `Cc1ccc(-c2ncn(-c3ccc(Nc4nccc(-c5cccc(N6CCOCC6)c5)n4)cc3)n2)cn1`, for which the Potency in assay [1] is 132 nM (active); in assay [2], 93.5 nM (active); in assay [3], 29.6 nM (active); in assay [4], 187 nM (active); in assay [5], 372 nM (active); in [6] it was 37.2 nM (active). Besides, the Potency in assay [9] is 132 nM (active); in [10], 296 nM (active); in assay [8] it was 74.3 nM (active).
Consider `C[C@@]12O[C@@H](C[C@]1(O)CO)n1c3ccccc3c3c4c(c5c6ccccc6n2c5c31)CNC4=O`, for which the Potency is 209 nM (active) in [1]; 132 nM (active) in [2]; 264 nM (active) in assay [3]; 118 nM (active) in [5]; 526 nM (active) in assay [6]; 1320 nM (active) in assay [9]. The results for the Potency in assay [10], in assay [7] and in assay [8] were 1480 nM (active), 418 nM (active) and 833 nM (active), respectively.
Turning to `Clc1ccc2ncc(-c3cccc(NC4CNC4)n3)n2c1`, the Potency in [1] was 8330 nM (active); in assay [2], 14800 nM (active); in assay [3], 16600 nM (active); in [5] it was 16600 nM (active); in [6] it was 18700 nM (active); in assay [9], 20900 nM (active). Further, the Potency is 23500 nM (active) in assay [10] and 20900 nM (active) in assay [7].
As for `CC(C)=CCCC(C)=CCCC(C)=CCSc1ccccc1C(=O)O`, the Potency in assay [1] is 4180 nM (active); in assay [2], 662 nM (active); in assay [3] it was 1870 nM (active); in assay [4], 1180 nM (active); in assay [5], 2350 nM (active); in assay [6], 6620 nM (active). Further, the Potency in assay [9] was 418 nM (active); in [10] it was 4180 nM (active); in assay [8] it was 5900 nM (active).
Regarding `Cc1c(CN2CCN(S(C)(=O)=O)CC2)sc2c(N3CCOCC3)nc(-c3cnc(N)nc3)nc12`, the Potency in assay [1] was 66.2 nM (active); in assay [2], 46.9 nM (active); in assay [3], 23.5 nM (active); in assay [4] it was 26.4 nM (active); in assay [5] it was 37.2 nM (active); in assay [6] it was 418 nM (active). Moreover, the figures for the Potency in assay [9], in assay [10] and in assay [8] were 16.6 nM (active), 105 nM (active) and 13.2 nM (active), respectively.
Consider `CC(C)CC(=O)Nc1n[nH]c2c1CN(C(=O)C1CCN(C)CC1)C2(C)C`, for which the Potency was 935 nM (active) in assay [1]; 1660 nM (active) in assay [2]; 1480 nM (active) in [3]; 2350 nM (active) in [4]; 2090 nM (active) in [5]; 743 nM (active) in [6]. Moreover, the results for the Potency in assay [9], in assay [10] and in [8] were 4180 nM (active), 2350 nM (active) and 2350 nM (active), respectively.
For the compound `COC(=O)Nc1ccc(-c2nc(N3CCOCC3)c3cnn(C4CCN(Cc5cccnc5)CC4)c3n2)cc1`, the Potency in assay [1] was 11.8 nM (active); in assay [2], 23.5 nM (active); in assay [3], 46.9 nM (active); in assay [5], 46.9 nM (active); in [6], 526 nM (active); in [9], 11.8 nM (active). Also, the Potency in assay [10] is 296 nM (active); in [7], 29.6 nM (active); in [8] it was 418 nM (active).
Take `CC[C@H]1CN2CCc3cc(OC)c(OC)cc3[C@H]2C[C@@H]1C[C@@H]1NCCc2cc(OC)c(OC)cc21`: the Potency was 105 nM (active) in [1]; 148 nM (active) in [2]; 148 nM (active) in [3]; 296 nM (active) in assay [5]; 166 nM (active) in [6]; 148 nM (active) in assay [9]. The Potency in assay [10] is 418 nM (active); in [7], 166 nM (active); in assay [8], 235 nM (active).
For the compound `COc1cc2c(Nc3ccc(NC(=O)c4ccccc4)cc3)ncnc2cc1OCCCN1CCOCC1`, the Potency in [1] was 14800 nM (active); in [2], 20900 nM (active); in assay [3], 14800 nM (active); in [5] it was 20900 nM (active); in [6], 16600 nM (active); in [9], 23500 nM (active). Also, in [7], the Potency was 10500 nM (active).
Take `O=c1[nH]nc(Sc2ncc([N+](=O)[O-])s2)n1-c1ccc2c(c1)OCCO2`: the Potency is 2090 nM (active) in assay [1]; 2090 nM (active) in assay [2]; 2350 nM (active) in assay [4]; 743 nM (active) in assay [5]; 1480 nM (active) in assay [6]; 3720 nM (active) in [9]. Besides, the figures for the Potency in [10] and in [8] were 8330 nM (active) and 2960 nM (active), respectively.
